This is part of a sample that, as a whole, favours compounds with a hit. Of some 83,000 tested, about 20% had one in any assay.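 Interpretation: 100, growth as untreated; towards 0, rising growth inhibition; 0, no net growth; 0 to -100, cell death. Compounds scoring below 10 were considered active.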 Calls of active or inactive are those of the source.

In the test the test system is HT29 colon. Kind of test: NCI-60 one-dose screen, 48 h (100 = growth as untreated, 0 = no growth, -100 = all killed). To be noted: 10 µM unless noted. As to the method:
Growth inhibition of the HT29 human tumor cell line is measured as a screen for anti-cancer activity. Cells are grown in 96 well plates and exposed to the test compound for 48 hours. Compounds are tested at a single concentration, which is 10^-5 M for most compounds. The reported endpoint is percent growth (GI% or GIPRCNT), where numbers from 0 - 100% represent growth inhibition, and numbers from -100% - 0 represent cell death. For example, a value of 40 represents 60% growth inhibition. A value of 0 means no net growth occurred over the course of the experiment. A value of -40 indicates 40% of cells at the beginning of the experiment died by the end of the experiment. A value of -100 means all cells are dead at the end of the experiment.
NCI-60 Human Tumor Cell Lines Screen was performed using the standard one-dose NCI protocol, which is described in more detail at https://dtp.cancer.gov/discovery_development/nci-60/default.htm.
Compounds with GIPRCNT values below 10 were considered active. Activity score was based on GIPRCNT using the following formula: […]
Score is 0 for GIPRCNT values of 100 or above, 50 for GIPRCNT values of 0, and 100 for GIPRCNT values of -100.
As for `CO/C=C/C(=O)c1cc2cnc3c(=N)cc(NC(=O)C(C)C)c([nH]1)c23`, the growth is -21.5% (active).
`COC(=O)CC[C@@H](C)[C@H]1CC[C@H]2C3CC[C@@H]4C[C@@H]5CC[C@]4(C)[C@@]3(O5)[C@H](Br)[C@@H](Br)[C@]12C` (stereo not given in full): the growth is 81.6% (inactive).
Then `CCN1CCN(Cc2ccc(NC(=O)Nc3nc(-c4cc(OC)c(OC)c(OC)c4)cs3)cc2C(F)(F)F)CC1`, with 0.541% (active).
For `COc1ccc2c(c1OC)C(=O)O[C@@H]2[C@H]1c2c(c(C#CC#Cc3ccc(F)c(F)c3)c3c(c2OC)OCO3)CCN1C`, the growth was 92.3% (inactive).
Then `CC[C@H](Nc1ncnc2nc[nH]c12)c1nc2cccc(F)c2c(=O)n1-c1ccccc1`, with 50.4% (inactive); and `O=C1NC(=O)C(c2cnc3ccccn23)=C1c1cn2c3c(cc(F)cc13)CN(C(=O)N1CCCCC1)CC2`, with 22.9% (inactive).
Then `C=C1CC[C@@H]2[C@](C)(COC(C)=O)[C@H](OC(C)=O)CC[C@@]2(C)[C@@H]1C/C=C1/C(=O)OC[C@H]1OC(C)=O`, with -39.4% (active); and `Cn1cc(-c2ccc(F)c(C(F)(F)F)c2)nc1C1CCN(c2ncnc3[nH]ncc23)CC1`, with 60.8% (inactive).
Then `CCOc1cc2ncc(C#N)c(Nc3ccc(OCc4ccccn4)c(Cl)c3)c2cc1NC(=O)/C=C/CN(C)C`, with -54.5% (active).
As to `COc1cc(Nc2ncc(F)c(Nc3ccc4c(n3)NC(=O)C(C)(C)O4)n2)cc(OC)c1OC`, the growth was 12.3% (inactive).
Then `O=C(Nc1ccc(C2=NCCCN2)cc1)c1ccc(C(=O)Nc2ccc(C3=NCCCN3)cc2)nc1`, with 109% (inactive); and `Nc1c(C(=O)c2ccccc2)sc2nc(-c3cccs3)ccc12`, with 5.02% (active); and `CN1CC[C@@H](c2c(O)cc(O)c3c(=O)cc(-c4ccccc4Cl)oc23)[C@@H]1CO`, with -12.6% (active).
Then `COc1ccc2c(CCc3ccc(Cl)cc3)c3[n+](cc2c1OC)CCc1cc2c(cc1-3)OCO2`, with 43.1% (inactive); and `C[C@@H](NC(=O)c1ncnc(N)c1Cl)c1ncc(C(=O)Nc2cc(C(F)(F)F)c(Cl)cn2)s1`, with 20.1% (inactive); and `O=C1/C(=C\c2cccc(OCCCCCOc3ccc(Cl)cc3)c2)N=C2SCCCN12`, with 67.4% (inactive).
Then `CCNCCNc1cc(-c2ccc(Cl)c(Cl)c2)c(C#N)c2nc3ccccc3n12`, with -87.3% (active); and `O=C(Cn1ccnc1)Nc1ccc(-c2nc3ccccc3s2)cc1`, with 93.3% (inactive).
For `Cc1c(N)ccc(-c2ccc(N)c(C)c2S(=O)(=O)O)c1S(=O)(=O)O`, the growth is 111% (inactive).
Then `C/C(=C(/c1ccc(Cl)cc1)c1ccc(OCCN2CCCCC2)cc1)c1ccccc1`, with 3.98% (active).
Then `CCOC(=O)Sc1ncnc2nc[nH]c12`, with 59.6% (inactive).
Consider `O=C(c1c(F)ccc(NS(=O)(=O)N2CC[C@@H](F)C2)c1F)c1c[nH]c2ncc(-c3cnc(C4CC4)nc3)cc12`, for which the growth was 3.81% (active).
Then `FC(F)c1nc2ccccc2n1-c1nc(N2CCOCC2)nc(N2CCOCC2)n1`, with 2.81% (active).
Then `NC1=Nc2cc(OCCCN3Cc4ccccc4C3)c(OCC3CC3)cc2C12CCCC2`, with 5.45% (active); and `Cc1ccc(F)c(NC(=O)Nc2ccc(-c3cccc4[nH]nc(N)c34)cc2)c1`, with 2.74% (active); and `Clc1ccc2c(NCCCNCc3ccc4c(c3)OCO4)ccnc2c1`, with 4.6% (active).
In the case of `O=C(Nc1cn[nH]c1-c1nc2ccc(CN3CCOCC3)cc2[nH]1)NC1CC1`, the growth was 16.3% (inactive).
Then `C1=C\COCc2cc(ccc2OCCN2CCCC2)Nc2nccc(n2)-c2cccc(c2)COC/1`, with -30.8% (active).
Then `O=C1NC(=O)[C@@H](c2cn3c4c(cccc24)CCC3)[C@@H]1c1c[nH]c2ccccc12`, with 0.272% (active); and `O=S1(=O)OC(c2cc(Cl)c(O)c(Br)c2)(c2cc(Cl)c(O)c(Br)c2)c2ccccc21`, with 102% (inactive).
`NC(=O)c1n[nH]n2c1nc(=O)c1c3c(sc12)CCCC3`: the growth was 106% (inactive).
Then `O=C1CC(c2ccc3c(c2)OCO3)c2ncn(-c3ccc(Cl)cc3)c2N1` (stereo not given), with 10.9% (inactive).
Then `N#Cc1c(NC(=O)c2cccs2)[n+]([O-])c2ccc(F)cc2[n+]1[O-]`, with 97.6% (inactive); and `CN(C)CCOC(=O)Nc1nc2ccc(Sc3ccccc3)cc2[nH]1`, with 1.58% (active); and `Cc1cn(-c2cc(NC(=O)c3ccc(C)c(Nc4nccc(-c5cccnc5)n4)c3)cc(C(F)(F)F)c2)cn1`, with 17.4% (inactive).
Then `Cn1cc(-c2cnn3c(N)c(Br)c([C@@H]4CCCNC4)nc23)cn1`, with 23% (inactive).
On to `COc1cc(CCc2cc(NC(=O)c3ccc(N4C[C@@H](C)N[C@@H](C)C4)cc3)n[nH]2)cc(OC)c1`, for which the growth is 4.25% (active).
Then `CCCS(=O)(=O)Nc1ccc(F)c(C(=O)c2c[nH]c3ncc(-c4ccc(Cl)cc4)cc23)c1F`, with 4.44% (active).
As for `Cn1nccc1Nc1nccc(-c2ccn([C@H](CO)c3ccc(Cl)c(F)c3)c(=O)c2)n1`, the growth was 19.9% (inactive).
Then `Clc1nc(Cl)c2ncn(CC#CCn3cnc4c(Cl)nc(Cl)nc43)c2n1`, with -44.2% (active).

The values are drawn from PubChem BioAssay (NCI).
